Rows were chosen to be rich in hits. Some 1.2% of all compounds tested hit in one or more screens of this group.
TLR9-MyD88 block: blocks human TLR9 binding to MyD88 | Q9NR96+Q99836 | CHO BLA complementation TLR9-MyD88, CCF4 FRET ratio | inhibition, % at 4.98 µM | actives 0.21% (n = 340,000);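 active means inhibition above the mean over all tested compounds plus 3 SD, cut at about 21% in these data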
Target sequence (Q99836 whole entry, looked up): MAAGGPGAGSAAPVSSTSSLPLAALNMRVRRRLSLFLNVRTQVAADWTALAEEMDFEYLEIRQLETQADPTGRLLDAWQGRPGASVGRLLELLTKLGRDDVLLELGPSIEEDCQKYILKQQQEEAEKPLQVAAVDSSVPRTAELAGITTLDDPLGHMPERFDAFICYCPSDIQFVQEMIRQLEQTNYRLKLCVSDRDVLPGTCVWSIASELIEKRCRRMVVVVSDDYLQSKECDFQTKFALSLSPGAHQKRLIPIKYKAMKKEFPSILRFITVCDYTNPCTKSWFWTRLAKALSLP
Target sequence (Q9NR96 whole entry, looked up): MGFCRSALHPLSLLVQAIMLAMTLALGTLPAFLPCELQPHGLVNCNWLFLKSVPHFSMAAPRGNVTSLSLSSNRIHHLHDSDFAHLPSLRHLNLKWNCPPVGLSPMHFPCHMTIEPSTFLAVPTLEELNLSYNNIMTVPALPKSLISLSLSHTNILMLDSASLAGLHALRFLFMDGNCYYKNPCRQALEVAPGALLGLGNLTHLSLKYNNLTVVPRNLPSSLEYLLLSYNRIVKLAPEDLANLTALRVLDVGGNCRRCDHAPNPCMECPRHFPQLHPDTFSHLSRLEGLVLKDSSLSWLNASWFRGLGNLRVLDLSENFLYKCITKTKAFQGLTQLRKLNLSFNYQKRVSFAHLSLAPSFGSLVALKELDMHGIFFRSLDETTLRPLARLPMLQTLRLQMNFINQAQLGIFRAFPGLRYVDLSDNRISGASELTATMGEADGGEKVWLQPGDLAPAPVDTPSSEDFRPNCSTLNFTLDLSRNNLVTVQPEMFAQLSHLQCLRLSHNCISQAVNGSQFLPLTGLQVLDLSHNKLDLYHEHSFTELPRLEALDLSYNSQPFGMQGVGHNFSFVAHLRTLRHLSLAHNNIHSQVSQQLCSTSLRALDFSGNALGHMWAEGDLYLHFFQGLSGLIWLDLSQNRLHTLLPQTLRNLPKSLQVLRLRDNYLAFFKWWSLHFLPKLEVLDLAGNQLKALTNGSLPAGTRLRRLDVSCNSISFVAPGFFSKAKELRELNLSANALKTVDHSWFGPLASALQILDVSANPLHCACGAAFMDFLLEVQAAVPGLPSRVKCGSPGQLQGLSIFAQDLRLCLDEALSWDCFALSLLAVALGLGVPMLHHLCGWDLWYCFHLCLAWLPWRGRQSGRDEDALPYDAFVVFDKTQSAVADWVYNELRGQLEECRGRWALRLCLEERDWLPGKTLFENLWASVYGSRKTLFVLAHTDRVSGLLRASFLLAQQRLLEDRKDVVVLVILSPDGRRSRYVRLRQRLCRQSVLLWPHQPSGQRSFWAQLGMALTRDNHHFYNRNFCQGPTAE
NPR2 activator: GC-B (human) receptor activation; P20594; HEK293-GC-B cells, CNP EC30, cGMP TR-FRET; 0% at EC30 CNP, 100% saturating CNP; activation, % at 10 µM; actives 0.11% (n = 370,000);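 active means activation at 10 µM reaching about 35% in either raw or pattern-adjusted values, limit read from the data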
NOD2 RIPK2 PPI: blocks binding of human NOD2 to RIPK2; O43353; CHO BLA complementation NOD2-RIPK2, CCF4 ratio; inhibition, % at 4.98 µM; actives 0.38% (n = 360,000); in the data active means inhibition above about 21%
Neddyl block: cullin neddylation inhibition | P61081+Q13564 | TR-FRET cullin neddylation, biochemical | inhibition, % at 25 µM | actives 0.58% (n = 360,000); in the data active means inhibition above about 36%
TLR4 MyD88 comp: TLR4-MyD88 interaction inhibition in cells; HeLa CL3-4 TLR4/MyD88 BLA complementation, FRET ratio; inhibition, % at 8.4 µM; O00206+Q99836; actives 0.18% (n = 200,000); in the data active means inhibition above about 25%
NPR1 activator: GC-A (human) enzyme activation; P16066; HEK293 GC-A cells, cGMP TR-FRET, EC30 ANP; 0% at EC30 ANP, 100% saturating ANP; activation, % at 10 µM; actives 0.14% (n = 370,000); AID 1671463; in the data active means activation above about 40%
Neddyl conf: cullin neddylation inhibition, confirmation | shares compounds with Neddyl block | TR-FRET cullin neddylation biochemical assay | calls only at 25 µM | actives 13% (n = 1,800) | AID 652217; in the data active means inhibition above about 40%;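 further: neddylation substrate is the cullin 1 ring ligase complex with SKP2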
Of the large screens only hits and unclear results are named; the others gave an inactive call (follow-up assays come after a bar, where shown).

Cc1c(N=C2N=C(NC(=O)Nc3ccc(Cl)cc3)c3ccccc32)c(=O)n(-c2ccccc2)n1C	NPR1 activator 75.8
O=C(OCc1ccc(Br)cc1)c1cnc(Cl)c(Cl)c1	none (no result: TLR4 MyD88 comp)
CCCCn1c(=O)[nH]c(=O)c2c1nc(-c1ccc(OCCC)c(OCC)c1)n2C	none (no result: TLR4 MyD88 comp)
N#Cc1cccnc1N1CCN(C(=O)COCC(=O)O)CC1	Neddyl block 42.4 (no result: TLR4 MyD88 comp) | Neddyl conf active
Cc1ccc2nc3c(cc(C(=O)NCc4ccco4)c(=N)n3Cc3ccco3)c(=O)n2c1	Neddyl block 56.1 | Neddyl conf inactive
O=C(COC(=O)c1ccccc1)Nc1cc(S(=O)(=O)N2CCCCCC2)ccc1Cl	none (no result: TLR4 MyD88 comp)
CC1(C)Cc2c(c(N3CCOCC3)nc3sc4c(NCc5ccccc5)nnnc4c23)CS1	NPR2 activator 49.6, NPR1 activator 47.2
COc1ccc(/C(C)=N/NC(=O)c2ccc(CSc3cccc4cccnc34)cc2)cc1OC	Neddyl block 46 | Neddyl conf inactive
CC1(C)Cc2c(c(N3CCOCC3)nc3sc4c(NN)ncnc4c23)CS1	none
COc1cccc(-c2nc(C#N)c(N3CCN(C(=O)c4ccco4)CC3)o2)c1	Neddyl block 56.1 (no result: TLR4 MyD88 comp) | Neddyl conf inactive
Cc1cc(=O)oc2cc(OCC(=O)N3CCOCC3)c(Cl)cc12	none (not shown: Neddyl block, TLR4 MyD88 comp)
Cc1cccn2c(/C=N/OCc3cccc(F)c3)c(-c3ccc(Cl)cc3)nc12	Neddyl block 47.9 | Neddyl conf inactive
COC(=O)c1c(C(=O)OC)c2cc(C(=O)c3ccccc3)ccn2c1Cl	Neddyl block 48.4 | Neddyl conf inactive
N#Cc1c(-c2cccc(Br)c2)cc(-c2ccco2)[nH]c1=O	none (not shown: Neddyl block)
O=C(COc1ccccc1)Nc1nnc(-c2ccccc2)o1	none
COC(=O)C1CCN(c2nc3ccccc3nc2C(C#N)C(=O)OCC(C)C)CC1 (configuration not stated)	Neddyl block 41.0 | Neddyl conf inactive
O=C(N[C@H](Cc1ccccc1)C(=O)NCc1ccc(OC(F)(F)F)cc1)[C@H]1O[C@@H](n2ccc(=O)[nH]c2=O)[C@H](O)[C@@H]1O	none (no result: TLR9-MyD88 block, NOD2 RIPK2 PPI, Neddyl block, TLR4 MyD88 comp)
COc1ccccc1Nc1cc(C)nc2c(C)ccc([N+](=O)[O-])c12	Neddyl block 45.1 | Neddyl conf inactive
C/C(=N\NC(=O)c1ccc(CSc2cccc3cccnc23)cc1)C1CCCCC1	Neddyl block 43 | Neddyl conf inactive
CCCN(CC1CC1)C(=O)c1oc(=O)c2ccccc2c1-c1ccc(C)cc1	none (no result: TLR9-MyD88 block, NOD2 RIPK2 PPI, Neddyl block, TLR4 MyD88 comp)
Cc1ccc(Nc2c(-c3ccccc3O)nc3cnccn23)cc1	NPR1 activator 48.5
O=C(Nc1cccc2nsnc12)c1cccs1	none (not shown: Neddyl block) | Neddyl conf inactive
Cc1ccn2c(=O)c(C(=O)NCCCN3CCCCC3C)c(O)nc2c1 (configuration not stated)	Neddyl block 45.4 (no result: NPR2 activator, TLR4 MyD88 comp, NPR1 activator) | Neddyl conf inactive
Cc1cc(Cl)ccc1OCC(=O)NNC(=O)c1ccc(=O)[nH]c1	none (no result: TLR4 MyD88 comp)
O=C(O)c1ccccc1C(=O)Nc1ccccc1NC(=O)c1ccccc1C(=O)O	none (no result: TLR9-MyD88 block, TLR4 MyD88 comp)
CCCc1c(O)c2ccccc2[nH]c1=O	Neddyl block 38 | Neddyl conf inactive
COc1ccc(CSCC(=O)N/N=C/c2ccccc2O)cc1	Neddyl block 39.2 | Neddyl conf inactive
C[C@@H]1CN([C@@H](C)CO)C(=O)c2cc(Br)cnc2O[C@@H]1CN(C)C(=O)c1ccc(F)cc1	none (no result: TLR9-MyD88 block, NOD2 RIPK2 PPI, Neddyl block, TLR4 MyD88 comp)
COc1ccc(C)cc1NC(=O)CN1C(=O)COc2ccc(C)cc21	none (no result: TLR4 MyD88 comp)
CC1OC23CCCCC2C(C#N)(C(=N)O3)C1(C#N)C#N (configuration not stated)	none
Cc1ccc2cc3cc(C(=O)NCCCN4CCc5ccccc5C4)oc3nc2c1	Neddyl block 57.4 | Neddyl conf active
CCCN1CCN(CCCNC(=O)c2cc3c(=O)[nH]c4ccccc4c3s2)CC1	none (not shown: Neddyl block)
O=Cc1cn(CC(O)Cn2cc(C=O)c3ccccc32)c2ccccc12	none (no result: TLR4 MyD88 comp)
Cc1cccc(-n2c(N)c(-c3nc4ccccc4n3C)c3nc4ccccc4nc32)c1	none (not shown: Neddyl block)
COc1cc2cc(CN(CCCN3CCOCC3)C(=O)Nc3ccccc3F)c(=O)[nH]c2cc1OC	Neddyl block 40.5 | Neddyl conf inactive
CCOC(=O)c1c(S(=O)(=O)NCC(=O)Nc2cc(C)ccn2)c(C)n(C)c1C	none (no result: TLR4 MyD88 comp)
O=S(=O)(c1ccc(F)cc1)n1c(CN2CCOCC2)nc2ccccc21	none (no result: TLR9-MyD88 block, NOD2 RIPK2 PPI, Neddyl block, TLR4 MyD88 comp)
CC(C)CNC(=S)N1CCC(C(=O)c2ccc(Cl)cc2)CC1	none (no result: TLR4 MyD88 comp)
COc1ccccc1CC(=O)Nc1ccc(Cl)cc1C(=O)O	none
Cc1ccc(Nc2cc(C)nn2-c2nc(C)cc(=O)[nH]2)cc1	TLR9-MyD88 block 41.1, NOD2 RIPK2 PPI 53.1 (no result: NPR2 activator, NPR1 activator)
CCOc1ccc(C(=O)N/N=C/c2ccc(-c3ccc(S(=O)(=O)Nc4ncccn4)cc3)o2)cc1	Neddyl block 57 | Neddyl conf active
COc1cccc(/C=C/C(=O)OCC(=O)Nc2ccccc2Sc2ccccc2)c1	Neddyl block 43.7 | Neddyl conf inactive
O=C(N/N=C/c1ccccc1O)C1(O)c2ccccc2-c2ccccc21	Neddyl block 46 | Neddyl conf inactive
CC(=O)c1ccc(-c2ccc(C(=O)N3CCC(C(N)=O)CC3)o2)cc1	Neddyl block 69 (not shown: TLR4 MyD88 comp)
O=C(CSc1ccc2nnc(-c3ccccn3)n2n1)Nc1ccccc1	none (no result: TLR4 MyD88 comp)
CCCCn1c2nc3ccccc3nc2c2c(=O)n(CC(C)C)cnc21	Neddyl block 37.0 (no result: TLR4 MyD88 comp) | Neddyl conf inactive
Nc1cc(=O)n(Cc2ccco2)c(=S)[nH]1	none (no result: TLR4 MyD88 comp)
CC(C)c1ccc(OC[C@@H](O)CN2CCC(C(O)(c3ccccc3)c3ccccc3)CC2)cc1	none (no result: TLR9-MyD88 block, NOD2 RIPK2 PPI, Neddyl block, TLR4 MyD88 comp)
CCC(=O)Nc1cc(C(=O)OCC(=O)c2ccccc2Cl)ccc1C	none
Cc1cc2nc(-c3nnnn3-c3c(C)cccc3C)c(=O)[nH]c2cc1C	Neddyl block 48 (no result: TLR9-MyD88 block, TLR4 MyD88 comp) | Neddyl conf inactive
Cc1oc(-c2cccs2)nc1CSCC(=O)NC1CC1	Neddyl block 52 | Neddyl conf inactive
Cc1cc2c(cc1C)NC(CC(=O)NCc1ccccc1)C(=O)N2 (configuration not stated)	none
NC(=O)c1cccc(N=Cc2cc(Cl)cc(Cl)c2O)c1	Neddyl block 38.0 | Neddyl conf inactive
O=C(c1cnn2c(C(F)(F)F)cc(-c3ccc4c(c3)OCO4)nc12)N1CCCCC1	NPR2 activator 48.6, Neddyl block 44.4, NPR1 activator 44.0 | Neddyl conf inactive
